High-throughput results: PubChem, University of Kansas High Throughput Screening Laboratory
Pf apPOL block – Pf-apPOL DNA polymerase inhibition. Recombinant Pf-apPOL, molecular beacon fluorescence, 1.5 h. inhibition, % at 10 µM. 210,000 tested, 0.25% active. AID 1794808
mHTT-CaM PPI inh – inhibitors of human mutant huntingtin-calmodulin interaction. P42858. AlphaScreen His-mHTT/GST-CaM binding, luminescence. inhibition, % at 15 µM. AID 1671202. 190,000 tested, 3.6% active
Of the large screens only hits and unclear results are named; the others gave an inactive call. Shown are actives, neighbours in structure and some others; about 3.6% of the full set was active somewhere. No stated cut-off is given here; in the data, active means inhibition above about 50%; inactive means the rest.

O=C1NC(=S)N/C1=C/c1ccc(-c2ccc3c(c2)C(=O)NC3=O)o1	mHTT-CaM PPI inh 55 (no result: Pf apPOL block)
Cc1ccccc1C(=O)NC(N1CC(C)OC(C)C1)C(Cl)(Cl)Cl (stereo unspecified)	none
Cc1ccc(C(=O)Nc2cccc(C)c2)cc1	none
CC(C)(C)C(=O)C=C1Nc2ccccc2SC1(O)CC(=O)C(C)(C)C (stereo unspecified)	mHTT-CaM PPI inh 51.1 (no result: Pf apPOL block)
CN1C(=O)CC(C(=O)O)SC1=Nc1ccc(Br)cc1 (stereo unspecified)	none
c1ccc(-c2nc(-c3ccc4c(c3)sc3ccccc34)c(-c3ccccc3)[nH]2)cc1	mHTT-CaM PPI inh 55 (no result: Pf apPOL block)
CC(C)CC(C(=O)Nc1cccc(O)c1)N1C(=O)c2ccccc2C1=O (stereo unspecified)	none
O=C1c2cccc(Cl)c2C(=O)c2c1cccc2N1CCOCC1	mHTT-CaM PPI inh 88.0
Cn1c(COc2ccccc2)nn(CN2CCC3(CC2)OCCO3)c1=S	none (no result: Pf apPOL block)
Cc1[nH]nc2nc(SCC(=O)N3CCCC3)n(-c3cccc(Cl)c3)c(=N)c12	none
COc1cccc(CN2CCc3c(cc(C(=O)Nc4cc(OC)cc(OC)c4)n3C)C2)c1	mHTT-CaM PPI inh 62
O=S(=O)(Nc1ccccn1)c1ccc(Cl)cc1	none
O=C(NCc1cccs1)N1CCC(c2ccccc2)C1 (stereo unspecified)	none
COc1cccc(N=Cc2cc([N+](=O)[O-])cc(OC)c2O)c1	mHTT-CaM PPI inh 76.0
CC(=O)Nc1ccc(SCCN2CCN(CCc3ccccc3)CCC2=O)cc1	none
COc1cc2c(cc1OC)CN(Cc1ccccc1Cl)CC2	none
O=S(=O)(c1cccn2cnnc12)N(Cc1ccccc1F)c1ccc(F)c(F)c1	mHTT-CaM PPI inh 60.7
COc1ccc(Cl)cc1NC(=O)CN1CCc2ccccc2C1C(=O)N1CCCCC1 (stereo unspecified)	mHTT-CaM PPI inh 64
CCNC(=O)N(C)CC(=O)N1N=C(c2ccccc2Cl)CC1c1ccccc1F (stereo unspecified)	none
Cc1cccc(NC(=O)CSc2nccc(N3CCCCCC3)n2)c1	none
COc1cc(-c2ccc(/C=C3/SC(NC(C)=O)=NC3=O)o2)c(OC)cc1Cl	none
CS(=O)(=O)Oc1ccc2nonc2c1	none (no result: mHTT-CaM PPI inh)
Oc1ccc(O)c(C2=NN3C(C2)c2ccccc2OC3c2cccs2)c1 (stereo unspecified)	mHTT-CaM PPI inh 66.8
Cc1ccc(C(=O)N2CCC(CC(=O)NC(C)CCc3ccccc3)CC2)cc1 (stereo unspecified)	none
COc1ccc2c(c1)N1CCN(c3ccccn3)CC1C(C(=O)NC(C)C)C2 (stereo unspecified)	none
CCC(=O)N1CCN(c2nc(C)nc(C)c2Cc2c(F)cccc2Cl)CC1	none
O=C(NC1CCCCC1)O[C@@H]1C[C@H]2C[C@@H]1[C@H]1CCCCN1C2=O	none
CCOc1cc(/C=C2/SC(=Nc3ccccc3Cl)NC2=O)ccc1O	mHTT-CaM PPI inh 53.0
CCOc1cc(/C=C2/SC(=Nc3cccc(C(=O)O)c3)NC2=O)ccc1OC	mHTT-CaM PPI inh 51.0
Cc1ccc(C2C3=C(CC(c4ccccc4O)CC3=O)Nc3ncnn32)cc1 (stereo unspecified)	none
COc1cccc(C(Nc2ccccn2)c2ccc3ccc(C)nc3c2O)c1OC (stereo unspecified)	mHTT-CaM PPI inh 69
Cc1ccc(CNC(=O)Nc2nnc3ccccn23)cc1	none
COc1cccc(CNS(=O)(=O)c2ccc3[nH]c4c(c3c2)CCCCC4)c1	mHTT-CaM PPI inh 73
O=c1c2sccc2n(Cc2ccccc2)c(=O)n1-c1ccc(F)cc1F	none
Cc1ccc(-n2nc(C)c3sc(N4CCC(NC(=O)C5CCCC5)CC4)nc32)cc1	none
CC1Cn2cc(-c3ccc([N+](=O)[O-])cc3)nc2S1 (stereo unspecified)	Pf apPOL block 50.7
CC(C)=CCCC1(C)OC(=O)N(Cc2ccccc2)C1(C)O (stereo unspecified)	none
COc1ccc(NC(=O)C2CC(=O)N(c3ccc(C)c(Cl)c3)C2)cc1 (stereo unspecified)	none
NC(CCCCNC(=O)c1ccccc1)C(=O)O (stereo unspecified)	none
Cc1ccc2nc(-c3cc(N=Cc4ccc([N+](=O)[O-])cc4)ccc3O)oc2c1	none
O=C(Nc1cccc(F)c1)c1ccc(N2CCC(NCc3cc(Cl)ccc3O)C2)nc1 (stereo unspecified)	mHTT-CaM PPI inh 70
CCCCC1=NN(C(=O)c2ccccc2Cl)C(O)(C(F)(F)F)C1 (stereo unspecified)	none
Cc1cc(C)cc(C(=O)N2CCCC(C(=O)NCc3ccc(OC(C)C)cc3)C2)c1 (stereo unspecified)	none
O=[N+]([O-])c1ccc(N2CCCC2)cc1N1CCN(Cc2ccccc2)CC1	mHTT-CaM PPI inh 53
COc1ccccc1CC(=O)N1CCCn2nc(-c3ccc(Cl)cc3)cc2C1	mHTT-CaM PPI inh 71
Cc1ccc(S(=O)(=O)NC(=O)NCc2cccc(Oc3ccccc3)c2)cc1	none
O=C(NCc1cccnc1)c1cnn2c(-c3ccccc3)ccnc12	none
Cn1cc(-c2nc(C(=O)NCc3cccc(F)c3)cs2)c2cccnc21	mHTT-CaM PPI inh 91.1
Cc1ccc(C(=O)N2CCN(c3nc(CN4CCCCC4)cs3)CC2)c(C)c1	none
Cc1cccc(C(=O)N2N=C(c3ccc(Br)cc3)CC2(O)C(F)(F)F)c1 (stereo unspecified)	mHTT-CaM PPI inh 97.0
Cc1ccc2c(c1)N(S(=O)(=O)c1ccc3[nH]c4c(c3c1)CCCC4)CCO2	none
COCCN=C1Nc2ccccc2NC12CCCN(C(=O)c1ccncc1)C2 (stereo unspecified)	none
CCC(=O)NCc1nc2c(n1CC)CN(S(=O)(=O)c1ccc(F)cc1)CC2	none
CCCCC(=O)N1CCc2c(c(-c3nnc(SCC)n3C)nn2C)C1	none
COc1ccc(NC(=O)CN2CCN(C3c4ccccc4-c4ccccc43)CC2)cc1Cl	none
COCCNC(=O)c1cc2c(n1C)CCN(Cc1cccc(OC)c1)C2	none
COc1ccc2nc(NC(=O)C3CC(=O)N(CCc4c[nH]c5ccc(C)cc45)C3)sc2c1 (stereo unspecified)	mHTT-CaM PPI inh 85
COc1cc(/C=C2N=C(/C=C/c3ccc(C)cc3)OC\2=O)cc(OC)c1OC	none
CCOC(=O)C(=O)NCC1COC2(CCCC2)O1 (stereo unspecified)	none
CCCC(=O)Nc1ccccc1NC(=O)Cc1ccccc1[N+](=O)[O-]	none
CN1OCC(S(=O)(=O)NCc2ccc(F)cc2)C1c1ccc(F)c(Cl)c1 (stereo unspecified)	none
CC(C)c1ccc(OCC(=O)NCc2ccc3c(c2)OCO3)cc1	none
Cc1nccn1CC(=O)N1CCCCC1c1nncn1-c1ccccc1 (stereo unspecified)	none
Cc1ccc(CN2CCc3c(cc(C(=O)Nc4ccc(N5CCOCC5)cc4)n3C)C2)cc1	none
CCCNC(=O)C1CN(C(=O)CC)CC1c1ccc(C)cc1 (stereo unspecified)	none
O=C1CC(NCc2ccccn2)C(=O)N1c1ccc(F)cc1 (stereo unspecified)	mHTT-CaM PPI inh 100.3
COc1nc(-c2ccccc2)c2cc(Br)ccc2n1	none
COCCC1CCN(C(=O)c2ccc(Cl)cc2)CC1	none
O=C(CN1CCOCC1)N1CCCC2(C1)Nc1ccccc1NC2=NCc1ccccc1 (stereo unspecified)	mHTT-CaM PPI inh 91
CCc1ccc(NC(=O)C2CCCN(C(=O)c3ccccc3F)C2)cc1 (stereo unspecified)	none
CCOc1ccccc1N1CCN(C(=O)C2CCN(Cc3cc(OC)ccc3OC)CC2)CC1	none
c1ccc2[nH]c(CCn3c4c(c5ccccc53)CCCC4)nc2c1	mHTT-CaM PPI inh 66 (no result: Pf apPOL block)
CCO/C=C1\c2cc([N+](=O)[O-])ccc2-c2c1cc([N+](=O)[O-])cc2[N+](=O)[O-]	mHTT-CaM PPI inh 74
O=C(Nc1ccc(Cl)cc1)C1CC(=O)N(CCc2c[nH]c3ccc(F)cc23)C1 (stereo unspecified)	none
CCOc1cc(-c2cc(OC)c(OC)c(OC)c2)cc(=O)c2c(C)oc(C)c12	none
Cc1ccc([C@H]2C[C@@H](n3cc(C4CC4)nn3)[C@H](O)CN2CC2CCCCC2)cc1	none
